# Experimental data reported in PubChem BioAssay (NCI).
# Values joined by “and” are separate entries in the source; they are usually repeats but may differ in a detail not shown here. Equal values may be shown once. About 83,000 compounds went through this panel and 20% of them were active in at least one assay; those are over-represented in the sample as a whole.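 Values shown are percent growth following 48 h exposure of cells in 96-well plates to a single concentration of compound; below 10 was considered active.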 A number with no mark means an inactive call. Active and inactive are the calls of the source.
# Test system: MDA-MB-468 breast
# Experiment: NCI-60 one-dose screen, 48 h (100 = growth as untreated, 0 = no growth, -100 = all killed)
# Settings: 10 µM unless noted
row,Structure (SMILES),growth
1,CCN1C(=S)N(CC)C2Nn3c(s/c(=C4\C(=O)N(C)c5ccccc54)c3=O)=NC21 (stereo not given),11.7%
2,O=[N+]([O-])c1ccc(N/N=C/c2c(O)ccc3ccccc23)nc1,36.9%
3,COC(=O)[C@@]12CC=C(C)[C@]3(C[C@H](c4ccoc4)OC3=O)[C@H]1C=C[C@@H](O)[C@@]2(O)C(=O)OC,121%
4,CN(C)c1ccc(/C=C2\C=C(c3nc4ccccc4s3)OC2=O)cc1,79.8%
5,CCCCc1nc2c(N)nc3ccccc3c2n1Cc1cccc(CN)c1,27.3%
6,COc1ccc(Cl)cc1NC(=O)c1cc2c(n1C)-c1nc(NC(=O)C(C)C)sc1CC2,88.5%
7,O=C(CCl)NNc1nccc(Nc2ccc(S(=O)(=O)Nc3ccncc3)cc2)n1,31.5%
8,COc1ccccc1C(=O)Nc1cccc(-c2cc(=O)c3c(OC)c(OC)c(OC)cc3o2)c1,39.2%
9,O=C(COC(=O)[C@H](C[Se][Se]C[C@H](NC(=O)c1ccc(Br)cc1F)C(=O)OCC(=O)c1ccc(F)cc1)NC(=O)c1ccc(Br)cc1F)c1ccc(F)cc1,-79.5% (active)
10,NC(=NCCCOc1ccc(Cl)cc1)Nc1ccc(Cl)cc1,-14.9% (active)
11,O=Cc1ccc([N+](=O)[O-])s1,103%
12,C=C(c1ccc(C(=O)NCCCn2ccnc2)cc1)c1cc2c(cc1C)C(C)(C)CCC2(C)C,-5.41% (active)
13,CC1=CC(=C(c2ccc(N)cc2)c2ccc(N)cc2)C=CC1=N,-13.6% (active) and -1.34% (active)
14,Nc1ccc(Cl)c2c(=O)c3ccccc3[nH]c12,34%
15,Cc1cc2cc3cc(C)c(N(C)C)cc3[n+](C)c2cc1N(C)C,27.1%
16,COc1cc2cc(Oc3ccc(NC(=O)c4cccc(C(F)(F)F)c4)cc3)c(C)nc2cc1OC,9.35% (active)
17,Cc1ccc([N+](=O)[O-])cc1Br,98.1%
18,CCN(CC)c1ccc(N=O)cc1,23.7%
19,O=C(CNC(=O)c1cccc2ccccc12)Nc1ccccc1Cc1ccccc1,13.7% [5 µM]
20,O=C1c2cc([N+](=O)[O-])ccc2-c2cc(Cl)c(NC(=O)C(F)(F)F)cc21,-17.9% (active)

row,Structure (SMILES),growth
1,O=[N+]([O-])c1ccc(-c2cc3c(Nc4ccc(Cl)c(C(F)(F)F)c4)ncnc3s2)cc1,-10.2% (active)
2,COc1cc(CNC(=O)CCCC/C=C/C(C)C)ccc1OCc1nnc(Nc2ccc([N+](=O)[O-])cc2)o1,53.7%
3,COc1cc(C2C(C#N)=C(c3c[nH]c4ccccc34)Nc3nc(N)[nH]c(=O)c32)cc(OC)c1OC (stereo not given),13.2%
4,O=C(/C=C/c1cccnc1)NCCCCC1CCCN(C(=O)c2ccccc2)C1 (stereo not given),87.9%
5,Cc1ccc(C(=O)NCCCNc2nccc(-n3ccc4cccnc43)n2)cc1,95.6%
6,COc1ccc2c(c1)OC1=C(C(=O)OC1)C2c1cc(OC)c2c(c1)OCCO2 (stereo not given),1.92% (active)
7,O=C(Nc1cccc(-n2ccc3c(NC(=O)c4ccccc4)ncnc32)c1)Nc1ccc(Cl)c(C(F)(F)F)c1,-2.39% (active)
8,N#Cc1c(-c2ccc(F)cc2)c(C#N)c2c(C#N)c(N)nn2c1N,83.5%
9,CC(C)(C)c1nn(-c2ccccc2)c2c1C(=O)CSC(c1ccc3c(c1)OCO3)N2 (stereo not given),120%
10,COc1cc(C)cc2oc3oc(=N)c(C(=O)c4ccccc4)cc3c(=O)c12,108%
11,C=C(C)[C@@H]1CC[C@]2(C(=O)O)CC[C@]3(C)[C@H](CC[C@@H]4[C@@]5(C)C/C(=C/c6ccccn6)C(=O)C(C)(C)[C@@H]5CC[C@]43C)[C@@H]12,9.64% (active)
12,COc1ccc(C2C3=C(COC3=O)N(CCO)c3cc4c(cc32)CCC4)cc1OC (stereo not given),-17.1% (active)
13,COc1ccc(OC2=CC(=O)c3ccc(C)nc3C2=O)cc1,86.2%
14,O=C(OC(OC(=O)c1cc(Cl)cc(Cl)c1)c1cccc2ccccc12)c1ccccc1 (stereo not given),111%
15,C/C=C/C(N)=O,101%
16,COc1ccc(C/C(C)=C(\c2ccc(Cl)cc2)c2ccc(OCCN3CCCCC3)cc2)cc1,98.2%
17,Cc1ccc(C(C)C)cc1NC(=O)Nc1ccc([N+](=O)[O-])cc1,4.03% (active)
18,Cc1ccc(C2CC(c3ccc(Nc4nc(NCCO)nc(Nc5ccc(Cl)cc5)n4)cc3)=Nc3c(N)nc(N)nc3N2)cc1 (stereo not given),-80% (active)
19,CCOC(=O)c1c(NC(=O)CSc2n[nH]c3nc4ccccc4n23)sc(CC)c1C,68.6%
20,COc1cccc2c1Cc1ccccc1-2,99%
